# Measured values published in PubChem BioAssay.
# Values without a mark were called inactive. Calls of active or inactive are those of the source.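 The calls were made as follows: active = normalized viability below 100% at a tested concentration; inactive = the rest.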
# Assay: ovarian cancer cell viability with rucaparib, profiling panel, oncology-focused library, rucaparib conditional (AID 1508598)
# Settings: patient-derived ovarian cancer cells, CellTiter-Glo viability, 144 h, stronger effect = lower value
# [1] = at 5 µM, OCI-P5x cells, with rucaparib 20 µM, 100% = cells with rucaparib alone
# [2] = at 5 µM, OCI-P5x cells, without rucaparib
# [3] = at 0.000305 µM, OCI-C5x cells, with rucaparib 10 µM, 100% = cells with rucaparib alone
# [4] = at 0.000305 µM, OCI-C5x cells, without rucaparib
# [5] = at 0.000305 µM, OCI-P5x cells, with rucaparib 20 µM, 100% = cells with rucaparib alone
# [6] = at 0.000305 µM, OCI-P5x cells, without rucaparib
# [7] = at 0.00122 µM, OCI-C5x cells, with rucaparib 10 µM, 100% = cells with rucaparib alone
# [8] = at 0.00122 µM, OCI-C5x cells, without rucaparib
# [9] = at 0.00122 µM, OCI-P5x cells, with rucaparib 20 µM, 100% = cells with rucaparib alone
# [10] = at 0.00122 µM, OCI-P5x cells, without rucaparib
# [11] = at 0.00488 µM, OCI-C5x cells, with rucaparib 10 µM, 100% = cells with rucaparib alone
# [12] = at 0.00488 µM, OCI-C5x cells, without rucaparib
# [13] = at 0.00488 µM, OCI-P5x cells, with rucaparib 20 µM, 100% = cells with rucaparib alone
# [14] = at 0.00488 µM, OCI-P5x cells, without rucaparib
# [15] = at 0.0195 µM, OCI-C5x cells, with rucaparib 10 µM, 100% = cells with rucaparib alone
# [16] = at 0.0195 µM, OCI-C5x cells, without rucaparib
# [17] = at 0.0195 µM, OCI-P5x cells, with rucaparib 20 µM, 100% = cells with rucaparib alone
# [18] = at 0.0195 µM, OCI-P5x cells, without rucaparib
# [19] = at 0.0781 µM, OCI-C5x cells, with rucaparib 10 µM, 100% = cells with rucaparib alone
# [20] = at 0.0781 µM, OCI-C5x cells, without rucaparib
# [21] = at 0.0781 µM, OCI-P5x cells, with rucaparib 20 µM, 100% = cells with rucaparib alone
# [22] = at 0.0781 µM, OCI-P5x cells, without rucaparib
# [23] = at 0.313 µM, OCI-C5x cells, with rucaparib 10 µM, 100% = cells with rucaparib alone
# [24] = at 0.313 µM, OCI-C5x cells, without rucaparib
# [25] = at 0.313 µM, OCI-P5x cells, with rucaparib 20 µM, 100% = cells with rucaparib alone
# [26] = at 0.313 µM, OCI-P5x cells, without rucaparib
# [27] = at 1.25 µM, OCI-C5x cells, with rucaparib 10 µM, 100% = cells with rucaparib alone
# [28] = at 1.25 µM, OCI-C5x cells, without rucaparib
# [29] = at 1.25 µM, OCI-P5x cells, with rucaparib 20 µM, 100% = cells with rucaparib alone
# [30] = at 1.25 µM, OCI-P5x cells, without rucaparib
# [31] = at 5 µM, OCI-C5x cells, with rucaparib 10 µM, 100% = cells with rucaparib alone
# [32] = at 5 µM, OCI-C5x cells, without rucaparib
smiles,measurement,setting,value
Nc1nc(F)nc2c1ncn2[C@H]1O[C@H](CO)[C@@H](O)[C@@H]1O,viability,[1],106%
same,viability,[2],38.5% (active)
COc1ccc(C2=N[C@H](c3ccc(Cl)cc3)[C@@H](c3ccc(Cl)cc3)N2C(=O)N2CCNC(=O)C2)c(OC(C)C)c1,viability,[3],112%
same,viability,[4],103%
same,viability,[5],88.9% (active)
same,viability,[6],86.6% (active)
same,viability,[7],118%
same,viability,[8],101%
same,viability,[9],93.4% (active)
same,viability,[10],85.3% (active)
same,viability,[11],130%
same,viability,[12],112%
same,viability,[13],95.4% (active)
same,viability,[14],90.1% (active)
same,viability,[15],127%
same,viability,[16],105%
same,viability,[17],96.3% (active)
same,viability,[18],86.4% (active)
same,viability,[19],120%
same,viability,[20],111%
same,viability,[21],86.1% (active)
same,viability,[22],78.2% (active)
same,viability,[23],111%
same,viability,[24],107%
same,viability,[25],64.3% (active)
same,viability,[26],56.8% (active)
same,viability,[27],114%
same,viability,[28],102%
same,viability,[29],98.1% (active)
same,viability,[30],98% (active)
same,viability,[31],182%
same,viability,[32],137%
same,viability,[1],94.1% (active)
same,viability,[2],98.2% (active)
N[C@@H]1CCCN(c2c(/C=C3\SC(=O)NC3=O)cccc2-c2ccccc2)C1,viability,[3],108%
same,viability,[4],122%
same,viability,[5],96.6% (active)
same,viability,[6],112%
same,viability,[7],116%
same,viability,[8],121%
same,viability,[9],98.1% (active)
same,viability,[10],111%
same,viability,[11],119%
same,viability,[12],119%
same,viability,[13],103%
same,viability,[14],108%
same,viability,[15],105%
same,viability,[16],108%
same,viability,[17],96.9% (active)
same,viability,[18],111%
same,viability,[19],108%
same,viability,[20],115%
same,viability,[21],101%
same,viability,[22],109%
same,viability,[23],105%
same,viability,[24],99.1% (active)
same,viability,[25],91.3% (active)
same,viability,[26],106%
same,viability,[27],93.8% (active)
same,viability,[28],103%
same,viability,[29],91.3% (active)
same,viability,[30],106%
same,viability,[31],115%
same,viability,[32],119%
same,viability,[1],74.6% (active)
same,viability,[2],97.5% (active)
c1ccc(Cn2c(-c3ccc(OC[C@H](C4CCNCC4)n4c(-c5ccccc5)nc5ccccc54)cc3)nc3ccccc32)cc1,viability,[3],117%
same,viability,[4],110%
same,viability,[5],90.3% (active)
same,viability,[6],96.7% (active)
same,viability,[7],123%
same,viability,[8],125%
same,viability,[9],98.1% (active)
same,viability,[10],99.5% (active)
same,viability,[11],125%
same,viability,[12],126%
same,viability,[13],99.2% (active)
same,viability,[14],101%
same,viability,[15],121%
same,viability,[16],107%
same,viability,[17],96.1% (active)
same,viability,[18],106%
same,viability,[19],110%
same,viability,[20],117%
same,viability,[21],95.8% (active)
same,viability,[22],105%
same,viability,[23],118%
same,viability,[24],120%
same,viability,[25],105%
same,viability,[26],109%
same,viability,[27],130%
same,viability,[28],131%
same,viability,[29],33.8% (active)
same,viability,[30],102%
same,viability,[31],1.56% (active)
same,viability,[32],3.14% (active)
same,viability,[1],1.07% (active)
same,viability,[2],1.44% (active)
CC(C)C[C@H](NP(=O)(O)O[C@@H]1O[C@@H](C)[C@H](O)[C@@H](O)[C@H]1O)C(=O)N[C@@H](Cc1c[nH]c2ccccc12)C(=O)O,viability,[3],124%
same,viability,[4],113%
same,viability,[5],105%
same,viability,[6],99.9% (active)
same,viability,[7],127%
same,viability,[8],113%
same,viability,[9],97.2% (active)
same,viability,[10],103%
same,viability,[11],127%
same,viability,[12],116%
same,viability,[13],104%
same,viability,[14],96.5% (active)
same,viability,[15],122%
same,viability,[16],106%
same,viability,[17],101%
same,viability,[18],93.9% (active)
same,viability,[19],121%
same,viability,[20],107%
same,viability,[21],99.3% (active)
same,viability,[22],96.3% (active)
same,viability,[23],124%
same,viability,[24],103%
same,viability,[25],98.1% (active)
same,viability,[26],98.7% (active)
same,viability,[27],132%
same,viability,[28],117%
same,viability,[29],94.3% (active)
same,viability,[30],91.1% (active)
same,viability,[31],123%
same,viability,[32],104%
same,viability,[1],88.8% (active)
same,viability,[2],92% (active)
COc1cccc2c1C(=O)c1c(O)c3c(c(O)c1C2=O)C[C@@](O)(C(=O)CO)C[C@H]3O[C@H]1C[C@H](N)[C@H](O)[C@H](C)O1,viability,[3],127%
same,viability,[4],120%
same,viability,[5],109%
same,viability,[6],109%
same,viability,[7],111%
same,viability,[8],111%
same,viability,[9],110%
same,viability,[10],106%
same,viability,[11],118%
same,viability,[12],117%
same,viability,[13],104%
same,viability,[14],108%
same,viability,[15],130%
same,viability,[16],110%
same,viability,[17],103%
same,viability,[18],106%
same,viability,[19],115%
same,viability,[20],103%
same,viability,[21],97.4% (active)
same,viability,[22],82% (active)
same,viability,[23],164%
same,viability,[24],125%
same,viability,[25],58.8% (active)
same,viability,[26],32.7% (active)
same,viability,[27],50% (active)
same,viability,[28],16.5% (active)
same,viability,[29],10.3% (active)
same,viability,[30],13.8% (active)
same,viability,[31],4.6% (active)
same,viability,[32],1.33% (active)
same,viability,[1],5.65% (active)
same,viability,[2],8.22% (active)
COc1cc(=C2C=c3ccccc3=N2)[nH]/c1=C\c1[nH]c(C)cc1C,viability,[3],118%
same,viability,[4],122%
same,viability,[5],81.8% (active)
same,viability,[6],30.2% (active)
same,viability,[7],127%
same,viability,[8],124%
same,viability,[9],69.4% (active)
same,viability,[10],19.5% (active)
same,viability,[11],132%
same,viability,[12],114%
same,viability,[13],105%
same,viability,[14],97.2% (active)
same,viability,[15],115%
same,viability,[16],115%
same,viability,[17],98.9% (active)
same,viability,[18],97.5% (active)
same,viability,[19],110%
same,viability,[20],79.1% (active)
same,viability,[21],29.2% (active)
same,viability,[22],77.3% (active)
same,viability,[23],131%
same,viability,[24],93.7% (active)
same,viability,[25],13.2% (active)
same,viability,[26],18.4% (active)
same,viability,[27],89.4% (active)
same,viability,[28],91.7% (active)
same,viability,[29],10.1% (active)
same,viability,[30],22% (active)
same,viability,[31],37.7% (active)
same,viability,[32],21.3% (active)
same,viability,[1],1.33% (active)
same,viability,[2],3.6% (active)
